Screens (PubChem)
eLon inh: inhibitors of E. coli Lon protease, primary screen, biochemical, fluorescence polarization. P0A9M0. purified E. coli Lon protease. inhibition, % at 7.94 µM. 360,000 compounds, 0.42% hits. AID 602123, 2011; in the data active means inhibition above about 13%, passing the limit was not always enough;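 further: 0% = enzyme with probe and DMSO and 100% = no enzyme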
MEX-5 binding: MEX-5 zinc finger RNA-binding disruptors – biochemical, C. elegans, fluorescence polarization, MLPCN library, primary screen; MEX-5/FITC-TCR2 RNA binding; hits give low values; 300,000 compounds, 0.38% hits; Zinc finger protein mex-5 (Caenorhabditis elegans), Q9XUB2; activity score (negative = inhibition of binding), % at 10 µM;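 active means inhibition past about -25% in most replicates, and total fluorescence under double the plate's negative control median, limit read from the data; inconclusive means replicates evenly split on the limit, or fluorescence at least double controls; inactive means too little inhibition in most replicates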;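 further: 0% = DMSO and -100% = 5 µM competing unlabeled TCR2 RNA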
GLD-1 TGE inh: GLD-1/TGE RNA complex disruptors, primary screen, biochemical, fluorescence polarization; Female germline-specific tumor suppressor gld-1 (Caenorhabditis elegans), Q17339; purified GLD-1 + fluorescein TGE RNA; inhibition, % at 5.96 µM; 320,000 compounds, 0.44% hits; AID 2280, 2010;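 active means percent inhibition above a per-plate cutoff, the plate mean of test compounds plus 3 SD, cut at about 30% in these data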;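 further: 0% = DMSO wells with GLD-1 and probe and 100% = wells lacking GLD-1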
Target sequence (Q17339 whole entry, looked up): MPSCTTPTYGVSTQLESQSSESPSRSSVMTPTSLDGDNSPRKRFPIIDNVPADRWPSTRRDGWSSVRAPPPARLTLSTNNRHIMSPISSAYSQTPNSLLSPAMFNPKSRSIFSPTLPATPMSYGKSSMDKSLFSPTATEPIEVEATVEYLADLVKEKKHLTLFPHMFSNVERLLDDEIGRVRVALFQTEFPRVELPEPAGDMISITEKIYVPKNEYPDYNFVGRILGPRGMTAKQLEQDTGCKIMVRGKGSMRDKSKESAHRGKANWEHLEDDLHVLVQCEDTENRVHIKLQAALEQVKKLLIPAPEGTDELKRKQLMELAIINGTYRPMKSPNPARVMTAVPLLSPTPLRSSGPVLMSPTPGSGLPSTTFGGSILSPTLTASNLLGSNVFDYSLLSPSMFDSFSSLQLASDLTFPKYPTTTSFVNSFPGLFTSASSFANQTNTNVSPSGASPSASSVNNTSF
BCLXL inh: inhibitors of human Bcl-xL, primary screen, biochemical, fluorescence polarization, HTS; Bcl-2-like protein 1 (Homo sapiens), Q07817; GST-Bcl-xL / FITC-Bim BH3 peptide fluorescence polarization; inhibition, % at 10.9 µM; 320,000 compounds, 0.7% hits;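 active means inhibition above the mean of all tested compounds plus 3 SD, cutoff set per campaign, cut at about 30% in these data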;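 further: 0% = DMSO wells and 100% = unlabeled Bim-BH3 peptide competitor; inhibitors lower millipolarization by displacing the labeled peptide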
Target sequence (Q07817 whole entry, looked up): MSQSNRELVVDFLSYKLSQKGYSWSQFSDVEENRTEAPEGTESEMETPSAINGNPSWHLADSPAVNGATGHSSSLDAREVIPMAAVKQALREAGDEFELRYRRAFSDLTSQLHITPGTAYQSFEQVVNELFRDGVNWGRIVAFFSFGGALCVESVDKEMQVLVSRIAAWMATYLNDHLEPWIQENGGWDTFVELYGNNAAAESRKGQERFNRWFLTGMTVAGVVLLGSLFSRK
MCL1 BIM primary: inhibitors of MCL1 binding to BIM-BH3, primary screen, biochemical, fluorescence polarization; AID 2057, 2009; inhibition, % at 10.9 µM; Induced myeloid leukemia cell differentiation protein Mcl-1 (Homo sapiens), Q07820; GST-MCL1 / FITC-Bim-BH3 fluorescence polarization; 320,000 compounds, 0.68% hits;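 active means inhibition above the mean inhibition of all tested compounds plus 3 SD, set per campaign, cut at about 40% in these data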;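 further: 0% = DMSO wells and 100% = unlabeled Bim-BH3 peptide control; higher means more loss of mP so more displacement of Bim peptide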
eLon confirm: E. coli Lon protease inhibitor retest, confirmation, biochemical, fluorescence polarization | shares compounds with eLon inh | purified E. coli Lon | inhibition, % at 7.94 µM | 1,400 compounds, 31% hits | AID 602230, 2012; in the data active means inhibition above about 16%;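 further: 0% = enzyme with probe and DMSO and 100% = no enzyme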
Active calls of the source: *; i = inactive; ? = inconclusive; . = not tested or not shown. In the library only some 1.4% were active in any assay of this set; here they are far more common.

SMILES	eLon inh	MEX-5 binding	GLD-1 TGE inh	BCLXL inh	MCL1 BIM primary	eLon confirm
O=c1c2ccccc2sn1-c1nccs1	22.3*	1.4	.	.	.	19.7*
CCC(c1nnc(SC(C)C(=O)NC2CC2)n1-c1ccc(OC)cc1)N(C)C (stereo unspecified)	18.9*	.	0.6	5.0	3.7	3.6
COc1ccc(NC(=O)CSc2ccc3c4c(cccc24)C(=O)c2ccccc2-3)cc1	-36.2	-18.7	-17.1	15.0	-6.3	.
COc1ccc(C2=CC(=O)C[C@H](c3ccc(Cl)cc3)C2)cn1	-4.1	.	-5.5	5.3	7.5	.
COc1ccccc1Cn1c(=S)[nH]c2cc(C(=O)N3CCCC3)ccc2c1=O	-3.5	1.5	1.7	-4.7	-5.9	.
CC(C)OC(=O)c1sc2nc(-c3ccccc3)ccc2c1N	-7.7	-1.7	2.6	4.8	5.6	.
CN(C)c1ccc(C(=O)OCC(=O)NCCCc2ccccc2)cc1	-1.0	0.7	0.4	1.2	-5.9	.
c1cc2ccc3ccc(CN4CCOCC4)c4ccc(c1)c2c34	16.8*	-0.1	10.3	6.8	5.5	1.7
CCNC(=O)C1CCCN(Cc2ccc(C)c3ccccc23)CC1 (stereo unspecified)	-7.6	.	.	.	.	.
c1ccc(OCCNc2ccn3nc(-c4ccc(OCCN5CCOCC5)cc4)cc3n2)cc1	-7.9	.	.	.	.	.
Clc1ccc(N=NN2CCOCC2)cc1	18.9*	-0.1	5.1	6.6	6.5	3.7
O=C(CNC(=O)c1ccc(Br)o1)NNC(=O)c1ccccc1	96.0*	.	.	.	.	4.0
CC(C)[C@H](NC(=O)OCc1ccccc1)C(=O)NC(C=O)Cc1ccccc1 (stereo partly specified)	55.5*	.	1.4	3.4	3.4	59.0*
COc1ccc(-c2nn(-c3ccccc3)cc2/C=C2/SC(=S)N(CCC(=O)O)C2=O)cc1	-4.2	2.1	-13.3	5.5	2.4	.
CC1=C(C(=O)Nc2ccccc2)C(c2ccc(C)o2)n2ncnc2N1 (stereo unspecified)	4.0	0.1	0.6	7.0	12.6	.
CC(=O)N1CCN(c2ccc(NC(=O)c3ccccc3Cl)cc2)CC1	-10.6	-1.1	5.0	2.6	-0.4	.
C[C@@H]1CN([C@H](C)CO)C(=O)c2c(c3ccccc3n2C)-c2ccccc2CO[C@H]1CN(C)Cc1ccccc1	16.6*	.	.	.	.	-8.0
CCOC(=O)c1c(N)sc2c1CCCC2	-9.9	-1.1	-0.2	10.2	17.1	.
Cc1ccc(N2C(=O)c3cccc4c(N)ccc(c34)C2=O)c2cccnc12	161.3*	-9.7	-0.3	30.4*	15.6	-34.4
Cc1ccccc1NC(=O)NCCCN1CCCC1	0.1	-0.8	8.8	-5.2	-3.0	.
O=C(O)c1ccc2c(c1)C1C=CCC1C(c1ccncc1)N2 (stereo unspecified)	7.2	-23.9	9.2	18.0	18.9	.
Cc1noc(C)c1S(=O)(=O)N(C)C[C@@H]1OCc2cnnn2CCCC(=O)N([C@@H](C)CO)C[C@H]1C	14.6*	.	.	.	.	-10.1
O=C(Nc1cccc(S(=O)(=O)N2CCCCC2)c1)c1ccc2c(=O)n3c(nc2c1)CCCCC3	25.3*	-1.8	2.8	6.5	-0.6	6.0
O=C(O)/C=C\C(=O)NC1CCCCC1	28.2*	-1.7	4.1	1.0	1.3	7.7
CCCNC(=O)C1(C)CCN(CCS(=O)(=O)c2ccc(C)cc2)C1 (stereo unspecified)	1.6	.	.	.	.	.
SMILES	eLon inh	MEX-5 binding	GLD-1 TGE inh	BCLXL inh	MCL1 BIM primary	eLon confirm
Cc1ccc2cccc(N)c2n1	30.8*	.	9.0	4.0	8.5	1.0
O=C(NCCCN1CCCC1=O)c1ccc2c(=O)n(Cc3ccco3)c(=S)[nH]c2c1	17.5*	-1.2	-5.7	12.8	5.7	7.6
C=CCc1cccc(/C=N/c2ncn[nH]2)c1O	8.0	1.6	-2.1	3.7	14.2	.
NC(COCc1ccccc1)c1csc(Nc2cc(NCCCO)ncn2)n1 (stereo unspecified)	-2.3	.	.	.	.	.
Nc1ccn([C@@H]2O[C@H](CNCc3cc(Br)ccc3OCc3ccccc3)[C@@H](O)[C@H]2O)c(=O)n1	-4.9	.	.	.	.	.
COC(=O)CCCC[C@@H]1O[C@H](CCc2ccccc2)Cc2[nH][nH]c(=O)c21	-2.0	.	.	.	.	.
CC(C)OP(=O)(CCP(=O)(OC(C)C)OC(C)C)OC(C)C	16.9*	1.5	5.3	2.5	5.3	-80.7
CCn1nnc2cc(C(=O)NCC(c3ccccc3OC)N(C)C)ccc21 (stereo unspecified)	-10.3	-1.6	1.0	7.5	6.4	.
CCN1CC=C2C(C#N)=C(N)C(C#N)(C#N)C(c3cc(Cl)ccc3Cl)C2C1 (stereo unspecified)	27.5*	?	103.6*	122.4*	149.7*	-4.2
COc1ccc(C2=CC(c3ccco3)n3ncnc3N2)cc1 (stereo unspecified)	48.8*	.	.	.	.	69.1*
CN1CC=C2C(C#N)=C(N)C(C#N)(C#N)C(Cc3ccccc3)C2C1 (stereo unspecified)	39.4*	-69.3*	68.7*	117.8*	128.6*	9.3
CN(/N=C/c1ccc(N(C)C)cc1)C1=NS(=O)(=O)c2ccccc21	47.1*	41.6	5.6	13.7	3.5	i
Cc1noc(C)c1C(=O)N1CCC1(C)C(=O)NS(=O)(=O)Cc1cccc(Cl)c1 (stereo unspecified)	1.2	.	.	.	.	.
COc1ccc(C(C)(NC(C)=O)c2nc(-c3ccc(F)c(Cl)c3)cs2)cc1 (stereo unspecified)	-4.5	.	.	.	.	.
O=C(Nc1ccc(N2CCCCCC2)cc1)c1ccccc1Cl	18.8*	2.7	8.5	2.7	8.5	0.1
CCCN1C(=O)c2cccc3c(N4CCCCC4)ccc(c23)C1=O	73.6*	-134.7*	34.9*	43.0*	35.3	-22.9
COCCCNC(=O)/C(C#N)=C/c1c(N2CCN(c3cccc(Cl)c3)CC2)nc2c(C)cccn2c1=O	2.4	0.7	-6.1	9.7	7.4	.
O=C(c1nc2ccccn2c1CN1CCCC(O)C1)N1CCN(C2CCCCC2)CC1 (stereo unspecified)	19.1*	-9.0	8.9	22.9	18.0	4.2
CN(C(=O)c1ccccc1C(=O)OCC(=O)c1ccccc1)c1ccccc1	12.3	.	-1.5	5.8	-4.3	.
CC(=O)C1=NOC2C(=O)N(c3ccc(Cl)cc3)C(=O)C12 (stereo unspecified)	-4.3	2.4	-4.0	1.3	-0.1	.
Cc1cc(OCC(=O)N2CCOCC2)ccc1NC(=O)c1ccccc1C	16.6*	-2.3	1.1	2.1	-1.6	0.3
NS(=O)(=O)c1ccc(CCNC(=O)COc2ccc3c4c(c(=O)oc3c2)CCC4)cc1	17.7*	0.0	4.2	2.6	2.4	-39.8
O=C(COc1ccc(F)cc1Cl)Nc1ccc(N2CCOCC2)cc1N1CCOCC1	15.8*	-0.5	0.5	-0.9	-3.0	0.4
O=C(COC(=O)c1cc[n+]([O-])cc1)Nc1cccc(Cl)c1Cl	16.2*	-2.2	-7.5	12.9	3.2	-8.9
CCCCOc1ccc(C(=O)NCCN2CCC(n3c(=O)[nH]c4ccccc43)CC2)cc1	-5.0	.	.	.	.	.
O=C(Nc1cccc(C(=O)N2CCCCC2)c1)c1ccc(Cl)cc1	17.4*	0.0	2.6	-1.8	1.2	5.1
